Data on six molecules can be found in PubChem BioAssay.

Broadly, the inhibition is the relative decrease from the control value, in per cent.

A short description of experiment [1]: LFS_MB_1R medulloblastoma cell growth inhibition, synergistic combos for chromothripsis tumors, cisplatin or BGB combos (AID 1671452).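 Also: cells exposed for 96 hours before readout.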 The settings on record: LFS_MB_1R medulloblastoma cells, stronger effect = higher value.
Experiment [2] can be described thus: CRL2098 osteosarcoma cell growth inhibition, synergistic combos for chromothripsis tumors, BGB or cisplatin IC20 combos (AID 1671454).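 Also: cells exposed for 96 h before readout; 0% = vehicle DMSO and 100% = killing by high DMSO.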 The settings on record: CRL2098 osteosarcoma cells, drug combinations, stronger effect = higher value.
Experiment [3] is described as follows: HD-MB03 medulloblastoma cell growth inhibition, synergistic combos for chromothripsis tumors, BGB or cisplatin IC20 combos (AID 1671455; in the data active = inhibition above about 83%;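 also: 0% = vehicle DMSO and 100% = high DMSO as cytotoxic control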). Particulars: HD-MB03 medulloblastoma cells, stronger effect = higher value.
The nature of experiment [4]: UWB1.289 ovarian carcinoma cell growth inhibition, synergistic combos for chromothripsis tumors, BGB or cisplatin combos (AID 1671456).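 Also: cells exposed to compound for four days; 0% = vehicle DMSO and 100% = killing by high DMSO.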 The settings on record: UWB1.289 ovarian carcinoma cells, stronger effect = higher value.
The nature of experiment [5]: LFS_MB_2R medulloblastoma cell growth inhibition, synergistic combos for chromothripsis tumors, cisplatin combos (AID 1671457).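 Also: cells exposed to compound for four days before readout.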 The settings on record: LFS_MB_2R medulloblastoma cells, stronger effect = higher value.
Experiment [6] can be described thus: UWB1.289_BRCA1 ovarian cancer growth, cell-based, BGB or cisplatin combinations (AID 1671459). The settings on record: UWB1.289 BRCA1 ovarian carcinoma, drug combinations, stronger effect = higher value.
Experiment [7] can be described thus: human astrocyte viability loss, single and combined drugs, cytotoxicity control for chromothriptic childhood tumor combination screen, cell-based, BGB or cisplatin IC20 combos (AID 1671460).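 Also: cells exposed to compounds for 96 hours before viability readout; 0% = vehicle and 100% = killing control.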 The settings on record: Human astrocytes, drug combinations, stronger effect = higher value.
A short description of experiment [8]: growth inhibition of RCMB18 medulloblastoma cells, cell-based, cisplatin and BGB IC40 combos (AID 1671462).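 Also: cells exposed to compound for four days.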 The settings on record: stronger effect = higher value.
Experiment [9] is described as follows: growth inhibition of CRL1545 osteosarcoma cells, cell-based, cisplatin and BGB IC20 combos (AID 1671464).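 Also: cells exposed to compound for 96 hours before readout; 0% = vehicle DMSO and 100% = high DMSO killing control.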 The settings on record: stronger effect = higher value.
Experiment [10] deals with Hepatitis C virus NS3 helicase. Briefly: HCV NS3 helicase inhibitors, primary screen, biochemical, fluorescence polarization, LOPAC1280 library (AID 687035; in the data active = inhibition above about 37%). The settings on record: Purified HCV NS3 helicase, Cy5-dT15 ssDNA binding fluorescence polarization; stronger effect = higher value; concentration not given here. (In general: Polarisation of emitted light reports the rotation of a fluorescent probe.)

Experiment [11] is described as follows: Cy5 fluorescence quenching or enhancement artefacts, artefact control for HCV NS3 helicase inhibitor project, biochemical, LOPAC1280 (AID 687037; call rule not given here). Particulars: Cy5-DNA-NS3h complex fluorescence interference counterscreen. (In general: Counterscreens check selectivity or assay interference.)
Experiment [12] is described as follows: viability rescue of complex I mutant cybrids, primary screen, cell-based, galactose medium, ATP luminescence (AID 1645843;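 active = z-score of at least 1.8 in each of two replicates, scored against plate mean and spread of sample wells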;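 also: positive z means more ATP and so rescue of galactose-driven cybrid death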). The settings on record: complex I mutant cybrid cells, 72 h, stronger effect = higher value.
Experiment [13] is described as follows: hESC survival regulators, cell-based (AID 493140; call rule not given here;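 also: cells exposed to compounds for four days before counting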). Particulars: human embryonic stem cell survival screen; stronger effect = higher value.
Experiment [14] in a line: kinase inhibitors against Plasmodium liver-stage infection, cell-based, known kinase inhibitor set, luminescence, hepatoma host viability (AID 624392; call rule not given here;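 also: infected cells incubated roughly two days before readout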). Particulars: Plasmodium liver stage in hepatoma cells, luciferase luminescence, concentration not given here; liver cell % of control: measured here: host liver cell viability; parasite % of control: stronger effect = lower value.
Experiment [15] in a line: phospholipid biosynthesis inhibitors in animal cells, primary screen, cell-based, LOPAC library, screen 4 (AID 1347384; call rule not given here). The settings on record: phospholipid biosynthesis inhibition screen, at 10 µM.
[16] abbreviates: measured here: combination with BGB IC40, at 0.05 µM.
The mark [17] stands for this setting: measured here: combination with cisplatin, at 0.5 µM.
The mark [18] stands for this setting: measured here: combination with cisplatin, at 5 µM.
Where [19] appears, read: measured here: combination with BGB at IC20, at 0.5 µM.
[20] abbreviates: measured here: combination with cisplatin at IC20, at 0.5 µM.
Where [21] appears, read: measured here: combo with BGB at IC20, at 0.5 µM.
Setting [22] is: measured here: combo with cisplatin at IC20, at 0.5 µM.
Setting [23] is: measured here: inhibition with BGB combination, at 0.05 µM.
Setting [24] is: measured here: inhibition with cisplatin combination, at 0.05 µM.
[25] abbreviates: BGB combination, concentration series, at 5 µM.
[26] abbreviates: cisplatin combination, concentration series, at 5 µM.
Setting [27] is: measured here: combo with BGB IC20, at 0.5 µM.
Setting [28] is: measured here: combo with cisplatin IC20, at 0.5 µM.
Where [29] appears, read: measured here: BGB IC40 combination, at 0.05 µM.
The mark [30] stands for this setting: measured here: with BGB IC20 combination, at 0.5 µM.
Setting [31] is: measured here: with cisplatin IC20 combination, at 0.5 µM.

Molecules are shown by their SMILES. “And” between values parts separate entries of the source, which are not always exact repeats. Equal entries are not always repeated. Where a structure was tested more than once in an assay, its records may differ in their call. The source made the active and inactive calls. Rule as the data show it, unless noted: active = inhibition above about 80%; inactive = the rest.

As to `CN(C)c1ccc(C(=O)NCCCCCCC(=O)NO)cc1`, the inhibition in experiment [1] (at 0.5 µM) was 32.4% (inactive); in experiment [1] (setting [16]), -37.9%; in experiment [1] (setting [17]) it was 63.6%; in experiment [1] (setting [18]), 97.6%; in experiment [2] (at 0.5 µM) it was -26.1% (inactive); in experiment [2] (setting [19]), -83.1%. Further, the inhibition in experiment [2] (setting [20]) is 6.53%; in experiment [3] (at 0.5 µM), 47.5% (inactive); in experiment [3] (setting [21]), 38.6%; in [3] (setting [22]), 81.5%; in experiment [4] (at 0.5 µM), 31% (inactive); in [4] (setting [23]), -11.2%. Besides, the inhibition in [4] (setting [24]) is 3.19%; in experiment [5] (at 0.5 µM), 15.7% (inactive); in [5] (setting [17]), 37.8%; in experiment [5] (setting [18]), 95.1%; in experiment [6] (setting [25]), 88.6%; in experiment [6] (at 0.5 µM) it was 35.3% (inactive). Also, the inhibition in experiment [6] (setting [26]) was 103%; in experiment [7] (at 0.5 µM) it was 25.9% (inactive); in [7] (setting [27]), 24.7%; in experiment [7] (setting [28]), 16.4%; in experiment [8] (at 0.5 µM) it was 31.7% (inactive); in [8] (cisplatin combo, at 5 µM) it was 93.3%. In addition, the inhibition is -8.02% in experiment [8] (setting [29]); 62.9% in experiment [8] (setting [17]); 89% in experiment [8] (single agent, at 5 µM); 76.1% (inactive) in experiment [9] (at 0.5 µM); 71.1% in experiment [9] (setting [30]); 78% in [9] (setting [31]). The inhibition in experiment [9] (single agent, at 0.05 µM) was found to be 23%; in experiment [9] (single agent, at 5 µM), 91.7%.

For `O=C1NC(=O)/C(=C/c2ccc3c(c2)OC(F)(F)O3)S1`, the inhibition in [10] is -5% (inactive). The fluorescence ratio (interference) in experiment [11] was 1 (inactive). For the same molecule, the z-score in experiment [12] was -0.34 (inactive).

For the molecule `CCCCC(C)(C)[C@H](O)/C=C/[C@H]1[C@H](O)CC(=O)[C@@H]1C/C=C\CCCC(=O)O`, the survival in experiment [13] was 68.2 (inactive).

Consider `CC(C)(C)c1cnc(CSc2cnc(NC(=O)C3CCNCC3)s2)o1`, for which, in [14], the liver cell % of control was 42.1% and 45.4% and 53.6%; the parasite % of control is 0.331% (inactive) and 0.54% (inactive) and 1.3% (active).

For the molecule `O=C1NCCc2[nH]c(-c3ccncc3)cc21`, the molecule was called inactive in [15].

As to `C[C@]1(c2nc3c(C(N)=O)cccc3[nH]2)CCCN1`, the inhibition in [1] (at 0.5 µM) was -23.5% (inactive) and -13.6% (inactive); in [1] (setting [16]) it was -41.9% and -23.5%; in [1] (setting [17]), -45.7% and 4.68%; in experiment [1] (setting [18]), -38.3% and -18.5%; in experiment [2] (at 0.5 µM) it was -49.8% (inactive) and -59.1% (inactive); in [2] (setting [19]), -12.1% and -70.3%. Further, the inhibition in experiment [2] (setting [20]) is -110% and -65.8%; in experiment [3] (at 0.5 µM), -8.8% (inactive) and -9.57% (inactive); in [3] (setting [21]), -16.2% and -2.73%; in experiment [3] (setting [22]), -3.64% and -17.6%; in [4] (at 0.5 µM), -9.31% (inactive) and 2.13% (inactive); in experiment [4] (setting [23]) it was -8.28% and -17%. In addition, the inhibition is -23.7% and -11.7% in experiment [4] (setting [24]); -25% (inactive) and -15.4% (inactive) in [5] (at 0.5 µM); -36.7% and -21.6% in experiment [5] (setting [17]); -29.1% and -120% in experiment [5] (setting [18]); 10.2% and -0.186% in experiment [6] (setting [25]); -7.22% (inactive) and -0.79% (inactive) in experiment [6] (at 0.5 µM). The inhibition in experiment [6] (setting [26]) is -4.84% and 4.22%; in [7] (at 0.5 µM) it was 9.85% (inactive) and -2.9% (inactive); in experiment [7] (setting [27]), -1.53% and -5.78%; in experiment [7] (setting [28]) it was 9.8% and -13.1%; in experiment [8] (at 0.5 µM) it was -11.5% (inactive) and -16.6% (inactive); in experiment [8] (cisplatin combo, at 5 µM), -70.2% and -50.3%. Also, the inhibition in experiment [8] (setting [29]) was -22.5% and 6.81%; in experiment [8] (setting [17]) it was -15.1%; in experiment [8] (single agent, at 5 µM) it was -28.5% and -25.1%; in experiment [9] (at 0.5 µM) it was -23.7% (inactive) and 9.34% (inactive); in experiment [9] (setting [30]), -29.8% and -8.71%; in [9] (setting [31]) it was -22.5% and 16.5%. Moreover, the inhibition in experiment [9] (single agent, at 0.05 µM) is -19.2% and -14.5%; in experiment [9] (single agent, at 5 µM) it was -45.7% and -33.6%.
